# Shiga toxin inh: blocks Shiga toxin action in Vero cells | Vero cells, Shiga toxin protein synthesis inhibition reporter | inhibition, % at 38.7 µM | 290,000 compounds, 9.2% hits | AID 2315; in the data active = inhibition mostly above about 28%, no sharp cut-off; inactive = mostly below about 43%; note: 0% is about no effect
# CHX counter: counter-screen hit for Shiga toxin inhibitors, cycloheximide | cell reporter, cycloheximide protein synthesis inhibition counterscreen | max response, % | 300,000 compounds, 12% hits | AID 2314; in the data active = max response mostly above about 13%, no sharp cut-off; inactive = mostly below about 14%; note: read at 38.3 µM for the half of the compounds with a filed dose; 0% is about no effect
# HCMV inh: inhibitors of human cytomegalovirus. activity change, negative = inhibition, % at 57.5 µM. HFF cells, HCMV-luciferase reporter, 72 h; hits give low values. 410,000 compounds, 4.5% hits; in the data active = activity change below about -60%; inconclusive = no clear call, values can overlap the other calls; inactive = above about -39%; note: % is set by controls: 0 for no effect and ±100 for the full control effect
#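 HFF cells seeded 16 h at 37C, treated with compounds, infected with luciferase-reporter HCMV at MOI 1 PFU/cell; luciferase read at 72 h post infection, normalized to buffer-only and Salinomycin controls.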
# HCV inh: inhibitors of hepatitis C virus infection; AID 651820; Huh7.5.1 HCVcc-Cre infection, luciferase reporter, 44 h; 340,000 compounds, 3.4% hits; Potency, µM (doses to about 41.8 µM), without a hit: at the highest dose activity change, negative = inhibition, actives largely listed as inhibitors; note: potency is the fitted concentration of half-maximal effect; % is set by controls: 0 for no effect and ±100 for the full control effect
#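 Reporter virus HCVcc-Cre (~0.5 moi) infects cells exposed to compound; seeding density 1,000 cells/well with 4 h settling beforehand. Luminescence, 15 sec read, taken 44 h post-infection following a 15 min RT substrate incubation.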
# Pf growth 96h: P. falciparum growth inhibition at 96 hour, primary screen for plastid delayed-death inhibitors | P. falciparum luciferase reporter growth, 96 h | Potency, µM (series often up to 28.7 µM), for the others: at the top dose activity change, negative = inhibition, actives largely listed as inhibitors | 320,000 compounds, 6.9% hits; note: potency is the fitted concentration of half-maximal effect; % is set by controls: 0 for no effect and ±100 for the full control effect
#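 Cell-based qHTS: luciferase-tagged P. falciparum in erythrocytes (2% hematocrit, 0.05% parasitemia final) incubated with compounds for 96 hours, 37 C, 5% CO2; luciferase detection reagent then added and luminescence measured.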
# Pf growth 48h: inhibits P. falciparum growth in the first generation, 48 h. P. falciparum luciferase growth in erythrocytes, 48 h. 310,000 compounds, 5.9% hits. AID 504832. Potency, µM (top dose mostly 28.7 µM), without a hit: top-dose activity change, negative = inhibition, actives largely listed as inhibitors; note: potency is the fitted concentration of half-maximal effect; % is set by controls: 0 for no effect and ±100 for the full control effect
#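 Erythrocytes infected with P. falciparum carrying an integrated firefly luciferase reporter (2% hematocrit, 0.1% parasitemia final) were exposed to compounds in RPMI 1640 with 0.5% Albumax at 37 C, 5% CO2. Growth inhibition was scored as reduced luminescence.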
# * marks the source's active call; other numbers are inactive results; i = inactive; ? = inconclusive; . = no result given; [ ] = dose if it differs, or a comment. In the library only some 21% were active in any assay of this set; here they are far more common. Unless noted, calls come from the whole dose curve; as a rule, active = well fitted inhibition curve with a large enough effect; inconclusive = small, poorly fitted or top-dose-only effect, or another doubt; inactive = no such curve, though single readings can be large or run the other way.
SMILES,Shiga toxin inh,CHX counter,HCMV inh,HCV inh,Pf growth 96h,Pf growth 48h
Cc1cccc(-c2csc(NC(=O)c3cnccn3)c2C(=O)OC(C)C)c1,-8,-1,25,0%,.,?
NC(=O)Cn1cnc2c(nnn2-c2ccc(F)cc2)c1=O,-11,1,32,11%,-1%,21%
CCOc1cccc(C(=O)NC(=S)Nc2cccnc2)c1,80*,38*,-1,1%,2.6µM*,39%
CCOc1ccc(-c2nc(CSCC(=O)NC3CCCc4ccccc43)c(C)o2)cc1 (stereo not drawn),13,6,-24,18µM*,13µM*,.
Cc1cc(Oc2nnnn2-c2ccccc2)ccc1Cl,42,30*,-16,8%,2%,.
CCOC(=O)c1ccc2c(c1)N(Cc1ccccc1)C(=O)c1ccccc1S2,.,.,-18,.,.,.
O=C(NC(Cc1ccc2c(c1)OCO2)C(=O)N1CCCC1C(=O)O)c1ccccc1 (stereo not drawn),-13,-1,-25,16%,-8%,7%
Cc1cccc(OCCOC(=O)c2c(-c3ccccc3)noc2C)c1,-5,10,15,?,-3%,?
CC(C)CC(N)c1csc(NC(=O)Nc2ccccc2C(C)C)n1 (stereo not drawn),.,.,9,.,.,.
NC(=O)CSc1nc2ccccc2n1Cc1ccccc1,-12,-4,?,19%,-16%,2.9µM*
COc1ccc(NC(=O)CCSc2ccc3ccccc3n2)cc1,-10,1,-23,6%,80%,15%
Cc1ccccc1-c1noc(-c2cccs2)n1,87*,55*,27,-3%,?,106%
COc1ccc2c(c1)[C@@H](NS(C)(=O)=O)[C@H](C)[C@@H](C(C)C)N2,.,.,9,.,.,.
CCCCSc1nnc2n(CCc3ccccc3)c(=O)c3c4c(sc3n12)COC(C)(C)C4,-2,-4,9,17%,1.7µM*,-6%
Cc1c(Cl)cccc1Nc1nc(N)nc(CSC(=S)N2CCOCC2)n1,76,39*,51,-25%,?,8%
COc1ccc(N(C)S(=O)(=O)c2cccc(C(=O)N3CCN(S(=O)(=O)c4ccc(C)cc4)CC3)c2)cc1,-2,-1,-34,?,2.6µM*,5.9µM*
CC(Oc1ccc(F)cc1)C(=O)Nc1cc(S(=O)(=O)N2CCOCC2)ccc1N1CCCCC1 (stereo not drawn),.,.,-8,?,3.3µM*,4.7µM*
COc1ccc(C(=O)NCCc2ccccc2)cc1OC,44*,28*,143,7%,0%,74%
Cc1ccc2[nH]c3c(=O)n(CC(=O)N4CCCC(C)C4)ncc3c2c1 (stereo not drawn),.,.,18,.,.,.
O=C(CSc1oc(-c2ccccc2)nc1S(=O)(=O)c1ccccc1)NCC1CCCO1 (stereo not drawn),-3,-4,-9,?,5%,?
O=C(NCc1nnc(SCC(=O)N2CCN(c3ccccc3)CC2)o1)c1c(F)cccc1Cl,-6,-3,?,-24%,10µM*,-16%
COc1ccc(-c2csc(NC(=O)CSc3nnc(Nc4ccccc4C)s3)n2)cc1,28,3,-70*,-24%,?,?
CCNc1ccc(C(=O)OCC(=O)NC(C)c2ccccc2)cc1[N+](=O)[O-] (stereo not drawn),-10,-5,-66*,?,37%,3%
CCCN(C(=O)CCc1nc(-c2ccc(C)cc2)no1)c1ccc(OCC)cc1,.,.,2,.,.,.
Oc1ccc(/C=N/N2CCOCC2)c(O)c1O,-5,13,-24,28%,9%,-4%
SMILES,Shiga toxin inh,CHX counter,HCMV inh,HCV inh,Pf growth 96h,Pf growth 48h
Cc1ccc(OCC(=O)Nc2ccc(S(=O)(=O)N(C)C3CCN(C)CC3)cc2)c(C)c1,-6,-2,-7,?,?,12µM*
CCOC(=O)c1sc(NC(=O)CCSC)nc1C,31,12,-17,-8%,16%,?
CCC(=O)N1c2ccccc2CC1C(=O)NCc1ccccc1C (stereo not drawn),.,.,2,.,.,.
COc1ccc2nc(N3C(=O)CC(C(C)c4ccccc4)C3=O)sc2c1 (stereo not drawn),2,0,?,0%,3.7µM*,-7%
Cc1cccc(C)c1NC(=O)c1nc(SC(C)C)ncc1Cl,.,.,-13,.,.,.
Cc1cccc(NC(=O)C(=O)NCC(c2cccnc2)N2CCc3ccccc3C2)c1C (stereo not drawn),.,.,-4,.,.,.
CCN(CC)C(=O)Cn1c(=O)n(Cc2ccc(C(=O)NCCCOC)cc2)c(=O)c2ccccc21,.,.,2,.,.,.
CCCCn1c(N)c(N(CCOC)C(=O)CN2C(=O)C3CCCCC3C2=O)c(=O)[nH]c1=O (stereo not drawn),.,.,-18,6%,?,?
CC(NC(=O)c1c(O)c2ccccc2[nH]c1=O)c1ccccc1 (stereo not drawn),.,-3,-29,-15%,-12%,?
Nc1n[nH]c(N)c1N=Nc1ccc(Cl)cc1,20,47*,47,0%,6%,61%
COC(=O)C(C)N1C(=O)S/C(=C/c2cc(C)n(C(C)C)c2C)C1=O (stereo not drawn),106*,38*,14,10µM*,13%[5.75 µM],73%
COc1cccc(NC(=O)CSc2nnc(-c3ccco3)c(-c3ccco3)n2)c1,23,-2,48,?,18%,10%
COc1cccc(C(=O)N2CCC(n3nccc3NC(=O)CCOc3ccccc3)CC2)c1,28,30*,?,5%,?,3%
Cc1ccc(NC(=O)CC2COc3ccccc3O2)cc1 (stereo not drawn),54*,31*,-17,6%,353%,51%
CCCCOc1ccc(-c2csc(N)n2)cc1[N+](=O)[O-],127*,86*,-37,?,?,189%
Cc1ccc(O)c(NC(=O)CCC2CCCCC2)c1,138*,34*,-25,10%,13µM*,?
CCc1ccccc1S(=O)(=O)Cc1ccc(C(=O)NCc2cccs2)o1,19,8,-34,-15%,?,?
Cc1ccsc1C(=O)OCC(=O)NCCC1=CCCCC1,35,22*,-13,?,i,28%
O=C(NCC1CC1)c1ccc2c3n(nc2c1)-c1ccc(Cl)cc1CO3,.,.,45,?,.,.
Cc1nc(N2CCCCC2C)c2c(C)c(C(=O)Nc3cccc(C(F)(F)F)c3)sc2n1 (stereo not drawn),-4,1,-29,?,25%,?
COc1cccc(/C=N/NC(=S)Nc2cccc(C(=O)O)c2)c1O,30,13,52,12%,?,i
Cc1cccnc1NC(=O)C(C)Oc1ccccc1 (stereo not drawn),24,1,-1,-13%,-12%,46%
Cc1cccn2cc(-c3cccc(S(=O)(=O)N4CCOCC4)c3)nc12,13,-2,-20,?,-9%,-14%
Cc1cc(C)n2c(SCc3ccc(Br)cc3)nnc2n1,35,11*,-2,?,-21%,-4%
Cc1c(C(=O)N2CCOCC2)oc2c1C(=O)CC(C)(C)C2,-13,-2,5,4%,12µM*,3%
COc1ccc(C(=O)NN/C(=N/S(=O)(=O)c2ccc(C)cc2)c2ccccc2)cc1,59*,52*,34,24%,24%,14%
O=C(Cc1ccccc1)n1nc(-c2ccco2)nc1SCc1ccccc1,42,28*,-11,5%,28%,.
